In PubChem BioAssay (EPA / NIEHS):
Activity calls are given as the source filed them. How the source made its calls: active means hit-call score of the fitted dose curve at least 0.9, where 1 is the maximum; inactive means score below 0.9.

These compounds were tested against Nuclear respiratory factor 1 (Homo sapiens) (UniProt Q16656) (assay: ATG_NRF1_CIS: Attagene CIS-FACTORIAL HepG2 Assay for human Nuclear Respiratory Factor 1 (NRF1) Orphan Gene (AID 2282987)). Settings: HepG2 NRF1 cis-element reporter, Attagene multiplex; actives raise or lower the signal.
Summary of the method: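 Endogenous NRF1-driven reporter transcription measured in transiently transfected human HepG2 liver cells. Readout: reporter mRNA by RT-PCR and capillary electrophoresis with fluorescence detection, 24 h post-dosing. Gain or loss of signal fitted relative to DMSO baseline.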

Sequence of Nuclear respiratory factor 1 (Homo sapiens) (Q16656 whole entry, looked up): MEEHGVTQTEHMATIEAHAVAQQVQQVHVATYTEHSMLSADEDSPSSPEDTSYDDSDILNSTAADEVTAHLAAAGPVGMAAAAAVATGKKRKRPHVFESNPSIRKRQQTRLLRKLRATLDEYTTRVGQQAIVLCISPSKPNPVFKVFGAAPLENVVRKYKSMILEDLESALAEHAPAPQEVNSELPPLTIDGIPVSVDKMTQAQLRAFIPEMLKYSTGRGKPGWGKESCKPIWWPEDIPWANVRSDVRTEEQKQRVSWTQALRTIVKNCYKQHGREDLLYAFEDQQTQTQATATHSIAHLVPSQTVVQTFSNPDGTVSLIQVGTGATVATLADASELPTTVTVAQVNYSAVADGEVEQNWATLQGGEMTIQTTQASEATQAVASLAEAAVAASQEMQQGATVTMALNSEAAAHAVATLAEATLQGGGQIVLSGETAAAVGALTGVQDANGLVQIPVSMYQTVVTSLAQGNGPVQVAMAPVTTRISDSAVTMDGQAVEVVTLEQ

SMILES	outcome	AC50
C=CC(C)C#N (centres undefined)	inactive	
CCCCC(CC)COC(=O)c1ccc(O)cc1 (centres undefined)	inactive	
CCOC(=O)[C@@H](C)Oc1ccc(Oc2nc3ccc(Cl)cc3o2)cc1	inactive	
CC(C)(C)OC(=O)c1ccc(O)cc1	inactive	
COc1cc(Cl)c(OC)cc1N	inactive	
O=[N+]([O-])c1ccc(O)cc1C(F)(F)F		25.2 µM (active)
CCOC(=O)CC(C)O (centres undefined)	inactive	
COC(=O)c1ccc(OC)cc1	inactive	
COC(C)(C)CC(C)=O	inactive	
CC(=O)O[C@H]1C[C@@H]2CC[C@@]1(C)C2(C)C	inactive	
O=C(Nc1ccc2c(c1)Cc1ccccc1-2)C(F)(F)F	inactive	
CC(=O)O[C@@H]1C[C@@H]2CC[C@@]1(C)C2(C)C	inactive	
NCC1CCCC(CN)C1 (centres undefined)	inactive	
CCCCCCCCSCCO	inactive	
CCCCCCC(O)CCCCCCCCCCC(=O)O (centres undefined)	inactive	
CC1C2CC(CC2C2CCCC(O)C2)C1(C)C (centres undefined)	inactive	
CCCCCCCCCCCC(=O)OC[C@@H](O)[C@H]1OC[C@H](O)[C@H]1O	inactive	
CCc1cc(C(C)(C)C)c(O)c(C(C)(C)C)c1	inactive	
C=CC(C)(O)CCC=C(C)C (centres undefined)	inactive	
CCC1(c2ccccc2)C(=O)NCNC1=O	inactive	
CCc1cc(Cc2cc(CC)cc(C(C)(C)C)c2O)c(O)c(C(C)(C)C)c1	inactive	
CC1(C)C(=O)N(Cl)C(=O)N1Br	inactive	
Cc1cc(C)nc(NS(=O)(=O)c2ccc(N)cc2)n1	inactive	
C=C1CC[C@H](O)C/C1=C/C=C1\CCC[C@]2(C)[C@@H]([C@H](C)/C=C/[C@H](C)C(C)C)CC[C@@H]12	inactive	
